Results reported in PubChem BioAssay (NCI).
This is part of a sample that, as a whole, favours compounds with a hit. Of some 83,000 tested, about 20% had one in any assay.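 Interpretation: 100, growth as untreated; towards 0, rising growth inhibition; 0, no net growth; 0 to -100, cell death. Compounds scoring below 10 were considered active.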 Active and inactive are the calls of the source.

Columns and labels:
Assay in all cases: NCI-60 one-dose screen, 48 h (100 = growth as untreated, 0 = no growth, -100 = all killed)
Conditions in all cases: 10 µM unless noted
[1] = system: T-47D breast
[2] = system: BT-549 breast
[3] = system: MDA-MB-435 melanoma
[4] = system: SW-620 colon
[5] = system: MCF7 breast
[6] = system: HCT-116 colon
[7] = system: HCC-2998 colon
[8] = system: KM12 colon

Measured: growth

COc1ccc2[nH]c(O)c(/C=c3/cc4c(c(-c5ccc(F)c(OC)c5)n3)=Nc3ccccc3-4)c2c1
active: [3] 6.77% | [4] -23.2% | [5] 1.29% | [6] -91% | [7] -0.339%
inactive: [1] 89.6% | [2] 84.1% | [8] 13.1%

O=C(Nc1ccccc1Cl)Oc1ccc(-c2ccccc2)cc1
inactive: [1] 106% | [2] 113% | [3] 101% | [4] 112% | [5] 110% | [6] 110% | [7] 119% | [8] 120%

CCCCCCCCCOc1c(OC)cc(C2CC(=O)Nc3c2c(C)nn3-c2nc3ccccc3[nH]2)cc1OC (stereo not drawn)
inactive: [7] 10%
active: [1] -11% | [2] -16.7% | [3] -47.4% | [4] -29.2% | [5] 4.28% | [6] 0.609% | [8] -53.1%

O=[N+]([O-])c1ccc(OCCO)cc1
inactive: [1] 101% | [2] 109% | [3] 105% | [4] 101% | [5] 94.3% | [6] 103% | [7] 113% | [8] 106%

Cc1cc(=O)oc2c1ccc1oc(C#N)c(C)c12
inactive: [1] 88.6% | [2] 94% | [3] 95.5% | [4] 95.7% | [5] 102% | [6] 89.9% | [7] 106% | [8] 104%

O=C(NCCNc1cc(-c2cn(-c3ccccc3)nc2-c2cccc(O)c2)ccn1)Nc1ccccc1
inactive: [1] 45.9% | [2] 52.9% | [3] 93% | [4] 84.5% | [5] 78.4% | [6] 53.2% | [7] 92.5% | [8] 89.2%

O=C(/C=C/c1c(Cl)nc2sccn12)c1nccs1
inactive: [1] 87.5% | [2] 109% | [3] 91.9% | [4] 77.8% | [5] 76.2% | [6] 81.1% | [7] 102% | [8] 89.7%

COc1cc(-c2nn(-c3ccccc3)cc2-c2ccnc(NCCNS(=O)(=O)c3ccc(Cl)cc3)n2)ccc1Cl
active: [1] 4.68%
inactive: [2] 16.6% | [3] 28.2% | [4] 51.1% | [5] 18% | [6] 14.3% | [7] 34.1% | [8] 20.8%

COc1ccc(C(=O)/C=C/c2c(C(F)(F)F)nc3sccn23)cc1OC
inactive: [2] 11.3% | [4] 10.4% | [7] 31.4% | [8] 11.2%
active: [1] -16.9% | [3] 3.47% | [5] 7.83% | [6] 6.66%

CCOC(=O)c1ccc(N2NC(=O)/C(=C/c3ccc([N+](=O)[O-])o3)C2=O)cc1
inactive: [1] 109% | [2] 99.7% | [3] 109% | [4] 106% | [5] 89.4% | [6] 82.2% | [7] 103% | [8] 106%

O=Cc1c[nH]c2ccc(-c3csc4ccccc34)cc12
active: [3] -17.5% | [8] 2.08%
inactive: [1] 70.7% | [2] 38.5% | [4] 15.6% | [5] 40.2% | [6] 21.2% | [7] 13.4%

CCN(CC)CCN1CC(O)=C(c2nc(-c3ccc(Cl)cc3)cs2)C1=N
active: [3] -62.4% | [4] -56.2% | [6] 1.48% | [7] -70.7%
inactive: [1] 17.2% | [2] 49.9% | [5] 10.1% | [8] 33.7%

c1coc(-c2c3ccc(=[N+]4CCCCC4)cc-3oc3cc(N4CCCCC4)ccc23)c1
active: [1] -50.4% | [2] -82.8% | [3] -68.1% | [4] -80% | [5] -69.7% | [6] -95.2% | [7] -96.5% | [8] -93.3%

O=C(Nc1cccc(Cl)c1)c1cc(N=Nc2ccc([N+](=O)[O-])cc2Cl)ccc1O
inactive: [1] 53.6% | [2] 81% | [3] 90.5% | [4] 86.1% | [5] 32% | [6] 52.9% | [7] 45.8% | [8] 93.7%

O=c1cc(-c2ccc(Cl)cc2)[nH]c2ccccc12
active: [3] 5.74%
inactive: [1] 87.2% | [2] 101% | [4] 56.9% | [5] 49.9% | [6] 73.2% | [7] 76.7% | [8] 43.7%

CC1CC(C(C)(C)C)C(=O)C(C(C)(C)C)C1 (stereo not drawn)
inactive: [1] 111% | [2] 110% | [3] 103% | [4] 101% | [5] 108% | [6] 108% | [7] 111% | [8] 108%
